37 compounds from PubChem BioAssay (NCATS) can be followed below.

Several values for one entry are separate records, joined by “and”; a condition that tells them apart may be missing. Identical values can stand only once. Inconclusive results are not listed. Activity calls are given as the source filed them. Calls come from the whole dose curve; as a rule, active = well fitted curve in the direction sought with a large enough effect; inconclusive = small, poorly fitted or top-dose-only effect, or another doubt; inactive = no such curve, though single readings can be large or run the other way.
% is set by controls: 0 for no effect and ±100 for the full control effect; potency is the fitted concentration of half-maximal effect.

The nature of the experiment: qHTS Assay for Identifying Gametocytocidal Compounds (AID 743244).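 For max response: actives lower the fluorescent signal which means gametocytes are killed.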 As to conditions: P. falciparum 3D7 stage III-V gametocytes, alamarBlue, 72 h; max response: active compounds read low. The method, boiled down: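 Viability read-out was resazurin reduction (alamarBlue, 24 h) measured at Ex 525/Em 598 nm. Beforehand, late-stage (III-V) 3D7 P. falciparum gametocytes at 20,000 cells/well were incubated with compound 72 h at 37C under 5% CO2.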
`O=C(Nc1ccc(Oc2ccc(Cl)cc2)c(Cl)c1)c1cc(I)cc(I)c1O`: the max response was -9.6% (inactive).

`Cc1c(F)c(N2CCNC(C)C2)cc2c1c(=O)c(C(=O)O)cn2C1CC1` (configuration not stated): the max response is -1.28% (inactive).

`CC(Cc1ccccc1)(NC(=O)CN)c1ccccc1` (configuration not stated): the max response was -4.06% (inactive).

On to `C[C@@H]1C[C@H]2[C@@H]3CCC4=CC(=O)C=C[C@]4(C)[C@@]3(F)[C@@H](O)C[C@]2(C)[C@H]1C(=O)CO`, for which the max response is 9.79% (inactive).

Take `Nc1nc2ncc(CNc3ccc(C(=O)N[C@@H](CCC(=O)O)C(=O)O)cc3)nc2c(=O)[nH]1`: the max response is 17.9% (inactive).

For `Oc1ccc(Cl)c2cccnc12`, the Potency was 7.94 µM (active).

In the case of `CCCCCCCCCCCCCCCC[N+](C)(C)CC`, the Potency was 14.1 µM (active).

With `CC(=O)OCC(=O)[C@@]1(O)[C@H](C)C[C@H]2[C@@H]3CCC4=CC(=O)C=C[C@]4(C)[C@@]3(F)[C@@H](O)C[C@@]21C`, the max response was 9.89% (inactive) and -3.15% (inactive).

As to `C#C[C@]1(O)CC[C@H]2[C@@H]3CCc4cc(OC5CCCC5)ccc4[C@H]3CC[C@@]21C`, the max response was 6.16% (inactive).

Take `COc1cc(/C=C/C(=O)O[C@H]2CC[C@]34C[C@]35CC[C@]3(C)[C@@H]([C@H](C)CCC=C(C)C)CC[C@@]3(C)[C@@H]5CC[C@H]4C2(C)C)ccc1O`: the max response is -6.26% (inactive) and 0.13% (inactive).

On to `CCCCC1=NC2(CCCC2)C(=O)N1Cc1ccc(-c2ccccc2-c2nn[nH]n2)cc1`, for which the max response was 1.29% (inactive).

For the compound `CC(=O)Nc1c(I)cc(I)c(C(=O)O)c1I`, the max response was 44.8% (inactive).

With `CC1(C)O[C@@H]2C[C@H]3[C@@H]4C[C@H](F)C5=CC(=O)CC[C@]5(C)[C@H]4[C@@H](O)C[C@]3(C)[C@]2(C(=O)CO)O1`, the max response is 1.24% (inactive).

In the case of `C=C1C[C@H]2[C@@H]3C=C(C)C4=CC(=O)CC[C@]4(C)[C@H]3CC[C@]2(C)[C@@]1(OC(C)=O)C(C)=O`, the max response was 18% (inactive).

As for `NCCc1ccn[nH]1`, the max response was 5.14% (inactive).

For the compound `COc1ccc(CN2CCN(C(c3ccc(F)cc3)c3ccc(F)cc3)CC2)c(OC)c1OC`, the max response is 1.04% (inactive).

Regarding `CCOC(=O)[C@H](CCc1ccccc1)N[C@@H](C)C(=O)N1Cc2ccccc2C[C@H]1C(=O)O`, the max response is 4.65% (inactive).

Consider `C[C@]12C=CC(=O)C=C1[C@@H](F)C[C@@H]1[C@@H]2[C@@H](O)C[C@@]2(C)[C@H]1CC[C@]2(O)C(=O)CO`, for which the max response was -0.315% (inactive) and -15.3% (inactive).

Consider `CC(C)=CCC1C(=O)N(c2ccccc2)N(c2ccccc2)C1=O`, for which the max response was -12.9% (inactive).

`NC(CO)(CO)CO`: the max response was 0.227% (inactive).

Turning to `CN=C(NC#N)Nc1ccc(C2=NNC(=O)CC2C)cc1` (configuration not stated), the max response was -3.79% (inactive).

`CCCCCCCCCCCCCCCC[N+](C)(C)CCN(Cc1ccc(OC)cc1)c1ncccn1`: the Potency is 7.08 µM (active).

`COc1cc(C(=S)N2CCOCC2)cc(OC)c1OC`: the max response was 7.8% (inactive).

For the compound `CCCSS/C(CCO)=C(\C)N(C=O)Cc1cnc(C)nc1N`, the max response is 2.02% (inactive).

Take `Oc1cc(O)c2c(c1)O[C@H](c1ccc(O)c(O)c1)[C@H](O)C2`: the max response is 2.48% (inactive).

`O=S1(=O)c2cccc3cccc(c23)N1CCCN1CCN(c2ccc(F)cc2)CC1`: the max response was 13.8% (inactive).

Regarding `COc1ccc(CCN2CCC(Nc3nc4ccccc4n3Cc3ccc(F)cc3)CC2)cc1`, the Potency was 3.16 µM (active).

Take `CC(C)(C)NC(=O)[C@@H]1CN(Cc2cccnc2)CCN1C[C@@H](O)C[C@@H](Cc1ccccc1)C(=O)N[C@H]1c2ccccc2C[C@H]1O`: the max response is 5.54% (inactive).

Take `Cc1nc2n(c(=O)c1CCN1CCC(c3noc4cc(F)ccc34)CC1)CCC[C@H]2O`: the max response is -12.7% (inactive).

As for `Oc1c(I)cc(I)c2cccnc12`, the Potency is 8.91 µM (active).

For the compound `c1ccc(OCc2ccc(CCCN3CCOCC3)cc2)cc1`, the max response was -2.94% (inactive).

Consider `Cc1cc(N)c2cc(NC(=O)Nc3ccc4nc(C)cc(N)c4c3)ccc2n1`, for which the max response was -2.17% (inactive).

Regarding `CC1(C)O[C@@H]2C[C@H]3[C@@H]4C[C@H](F)C5=CC(=O)C=C[C@]5(C)[C@H]4[C@@H](O)C[C@]3(C)[C@]2(C(=O)CO)O1`, the max response is -4.1% (inactive).

With `CCN1CCCC1=O`, the max response is 5.59% (inactive).

On to `CCOC(=O)/C=C(C)/C=C/C=C(C)/C=C/c1c(C)cc(OC)c(C)c1C`, for which the max response is 14.1% (inactive).

As to `OC(CCN1CCCCC1)(c1ccccc1)c1ccccc1`, the max response was 13.3% (inactive).

With `O=C1OCCN1/N=C/c1ccc([N+](=O)[O-])o1`, the max response is 2.02% (inactive).
